62 compounds from PubChem BioAssay AID1379 (National Center for Advancing Translational Sciences (NCATS), 2008) can be followed below.

Screen size: about 200,000 compounds; about 560 (0.28%) were called active. The call rests on the fitted dose curve; in most records, active means well fitted inhibition curve with a large enough effect; inconclusive means small, poorly fitted or top-dose-only effect; inactive means flat fitted curve, though single readings scatter. Shown is part of a subset that was picked to be rich in actives.
On the % scale 0 is the no-effect control and ±100 the full control effect; potency means the concentration at half of the fitted maximal effect.

This assay deals with Luciferin 4-monooxygenase (Photuris pensylvanica) (UniProt Q27757). Nature of the assay: Counterscreen for Luciferase (Kinase-Glo TM) Inhibition. Further: nearly all actives have a fitted effect of over 60% in size. Conditions: ATP luminescence, 8 min; series mostly up to 38.3 µM; activity change, negative = inhibition: at the top concentration. As for the experimental part:
NCGC Assay Overview: NIH Molecular Libraries Screening Centers Network [MLSCN] NIH Chemical Genomics Center [NCGC] MLSCN Grant: None Luciferase (Kinase-Glo, Promega Corporation) was assayed for its ability to generate light using ATP and luciferin as substrates. The ATP concentration in the assay (10 uM) was within the linear range of enzyme activity for the assay conditions used.
NCGC Assay Protocol Summary: Four uL of substrate mix (final concentration, 50 mM imidazole pH 7.2, 50 mM KCl, 7 mM MgCl2, 10 uM ATP, 0.01% Tween 20, 0.05% BSA) was dispensed into white 1536 well plates. Twenty-three nL of compound was delivered by a pin tool and 2 uL of luciferase detection mix (Kinase-Glo, Promega)) was added. Following 8-minute incubation at ambient temperature, luminescence was measured by a ViewLux (Perkin Elmer) at 5 seconds exposure/plate.
Consider `Cc1ccc(S(=O)(=O)N2CCC(=O)N([C@H](COCc3ccccc3)Cc3ccccc3)CC2)cc1`, for which the activity change, negative = inhibition is 5.82% [at 39.9 µM] (inactive).

Consider `C=CCC(C)(O)c1ccco1` (configuration not stated), for which the “activity change, negative = inhibition” value is 1.24% (inactive).

In the case of `COc1ccc2c(c1)O[C@@H](c1ccc3c(c1)OCO3)[C@H](OC(=O)NCc1ccco1)C2=O`, the “activity change, negative = inhibition” value is 2.74% (inactive).

For `COc1ccc(/C=C2\CCc3ccccc3C2=O)c(OC)c1OC`, the “activity change, negative = inhibition” value is 0.525% (inactive).

For `C=CC1=C2C=C(C3CC3)N(C(CO)CO)C=C2C(=O)C(C)(OC(=O)c2ccco2)C1=O` (configuration not stated), the activity change, negative = inhibition is -0.389% [at 7.66 µM] (inactive).

With `COc1ccc(C2=Nc3cc(C)ccc3OC2)cc1`, the Potency is 8.91 µM (active).

As for `O=C(O)C1CCCN(CCC=C(c2ccccc2)c2ccccc2)C1` (configuration not stated), the “activity change, negative = inhibition” value was -0.135% (inactive).

With `CCOC(=O)C(C)Sc1nc2ccccc2c(=O)n1CC1CCCCC1` (configuration not stated), the “activity change, negative = inhibition” value was -1.71% (inactive).

Consider `COC1(C2=NCCN2)COc2ccccc2O1` (configuration not stated), for which the “activity change, negative = inhibition” value is -1.93% (inactive).

With `C/C=C1\C2C=C(C)CC1(N)c1ccc(=O)[nH]c1C2` (configuration not stated), the activity change, negative = inhibition is 1.02% [at 39.9 µM] (inactive).

Regarding `COc1ccc(OC)c(N=Cc2c(O)[nH]c3ccccc23)c1`, the “activity change, negative = inhibition” value is -1.78% (inactive).

As to `CCCCCCCCCCCCCCCCO`, the “activity change, negative = inhibition” value was 2.29% [at 39.9 µM] (inactive).

As to `CCCCS(=O)(=O)N1C2=NC(C(=O)OC)=C(C(=O)OC)[C@@H]3N(Cc4ccccc4)c4ccccc4[C@]23C[C@H]1C(=O)OC`, the activity change, negative = inhibition was -7.24% [at 7.66 µM] (inactive).

`Cc1ccnc(NC(=O)c2ccoc2C)c1`: the Potency is 6.31 µM (active).

On to `COc1cccc(/C=N\NC(=O)C2=NNC(=O)C2C)c1O` (configuration not stated), for which the Potency was 12.6 µM (active).

Turning to `O=C1OCCN1C(=O)[C@H]1[C@H](c2ccc(F)cc2)C(c2ccccc2)=NN1c1ccc(Br)cc1`, the “activity change, negative = inhibition” value was 2.64% [at 39.9 µM] (inactive).

With `O=C1C=C(c2ccccc2)CCC1`, the “activity change, negative = inhibition” value is -0.266% (inactive).

Turning to `OC[C@H]1O[C@@H](n2cnc3c(N[C@H]4CC5CCC4C5)ncnc32)[C@H](O)[C@@H]1O` (some centres not stated), the “activity change, negative = inhibition” value was -1.73% (inactive).

`CCCCCCCC/C=C\CCCCCCCC(=O)NCC(=O)O`: the “activity change, negative = inhibition” value was -1.33% (inactive).

For the compound `CCCCC/C=C\C[C@H](O)/C=C/C=C/C=C/[C@@H](O)CCCC(=O)O`, the “activity change, negative = inhibition” value was -1.4% (inactive).

Turning to `COc1ccc(/C=N/NC(=O)c2ccccc2)cc1OS(=O)(=O)c1ccccc1`, the “activity change, negative = inhibition” value is -0.772% (inactive).

`CC(=O)CC(c1ccccc1)C1C(=O)Oc2ccccc2C1=O` (configuration not stated): the “activity change, negative = inhibition” value was 3.02% [at 39.9 µM] (inactive).

In the case of `CCc1ccc(/C=C2\SC(N3CCOCC3)=NC2=O)cc1`, the “activity change, negative = inhibition” value is 0.0153% (inactive).

Regarding `COc1ccc(C(=O)/C=C/Nc2ccccn2)cc1`, the Potency was 11.2 µM (active).

For `COc1ccc2c(c1)O[C@@H](c1ccc3c(c1)OCO3)[C@H](OC(=O)NCCc1ccc(OC)c(OC)c1)C2=O`, the “activity change, negative = inhibition” value was 0.102% (inactive).

On to `O=c1c2ccccc2nc2n1C1(CCCCC1)Cc1ccccc1-2`, for which the “activity change, negative = inhibition” value is -4.12% (inactive).

With `COc1cc(SC)ccc1C(=O)Nc1nc(C)cs1`, the Potency is 11.2 µM (active).

On to `Cc1cccc([C@H]2[C@@H]3C=CC[C@@H](C)[C@@H]3C(=O)N2Cc2ccccc2)c1`, for which the activity change, negative = inhibition is -0.116% [at 39.9 µM] (inactive).

`COc1ccc(C2=NOC3(CC(=O)N(c4ccc(C)cc4)C3=O)C2)cc1` (configuration not stated): the “activity change, negative = inhibition” value was -2.28% (inactive).

Take `CC(=NCc1ccco1)c1c(C(F)(F)F)[nH]n(-c2nc3ccccc3s2)c1=O`: the Potency was 8.91 µM (active).

In the case of `Cc1csc(-c2nc3ccccc3n2C)n1`, the Potency was 4.47 µM (active).

For `Cc1ccccc1-c1ccc(C(=O)O)s1`, the “activity change, negative = inhibition” value was 3.14% [at 39.9 µM] (inactive).

Regarding `O=C(NCc1ccco1)O[C@@H]1C(=O)c2cc(Br)ccc2O[C@H]1c1ccc2c(c1)OCO2`, the “activity change, negative = inhibition” value was -0.751% (inactive).

Regarding `CC1=C(C/C=C(\C)CCCC(C)CCCC(C)CCCC(C)C)C(=O)c2ccccc2C1=O` (configuration not stated), the “activity change, negative = inhibition” value is 1.77% [at 39.9 µM] (inactive).

For `C/C=C(\C)C(=O)O[C@H]1CC(C)=C2C(=O)C=C(C)C2[C@@H]2OC(=O)[C@@](C)(OC(=O)C=C(C)C)C21` (some centres not stated), the “activity change, negative = inhibition” value is -12.3% (inactive).

Take `C=C(C(C)=O)C(O)c1cccs1` (configuration not stated): the “activity change, negative = inhibition” value is 2.74% (inactive).

For `COc1cc(SC)ccc1C(=O)Nc1cc(C)ccn1`, the “activity change, negative = inhibition” value was -13.8% (inactive).

`CCCCCCCC[C@@H](O)/C=C/C=C/C=C\[C@@H](O)CCCC(=O)O`: the “activity change, negative = inhibition” value was -0.585% (inactive).

Regarding `COc1ccccc1N=Cc1c(O)c2ccccc2oc1=O`, the Potency is 14.1 µM (active).

Turning to `COC(=O)C1=C(C(=O)OC)[C@@H]2N(C)c3ccccc3[C@@]23C[C@@H](C(=O)OC)N(S(=O)(=O)c2ccc(Br)cc2)C3=N1`, the activity change, negative = inhibition is -4.44% [at 7.66 µM] (inactive).

Regarding `COC(=O)C1=C(C(=O)OC)[C@@H]2Nc3ccccc3[C@@]23C[C@@H](C(=O)OC)N(S(=O)(=O)c2ccc([N+](=O)[O-])cc2)C3=N1`, the activity change, negative = inhibition is -3.38% [at 7.66 µM] (inactive).

Take `COC(=O)CC1c2ccccc2C(Cc2ccc(OC)cc2)=C(C)N1C(=O)OC` (configuration not stated): the activity change, negative = inhibition was -5.96% [at 7.66 µM] (inactive).

On to `COCCN1C(=O)N[C@@H](CCc2ccccc2)[C@H](C(C)=O)[C@H]1C`, for which the activity change, negative = inhibition is -8.66% [at 7.66 µM] (inactive).

`C=CCN1C=C2C(=O)C(C)(OC(=O)CCc3ccccc3)C(=O)C=C2C=C1c1ccc(C#N)cc1` (configuration not stated): the “activity change, negative = inhibition” value was -4.17% [at 7.66 µM] (inactive).

On to `c1ccc2[nH]c(-c3nc4ccccc4[nH]3)nc2c1`, for which the Potency is 11.2 µM (active).

Turning to `Cc1cc2oc(=O)cc(-c3ccccc3)c2c(C)c1/C=C/c1ccc(F)cc1`, the “activity change, negative = inhibition” value was 1.11% [at 39.9 µM] (inactive).

For `C/C(Nc1ccc2oc(=O)ccc2c1)=C1/C(=O)CC2[C@@H]1C2(C)C` (some centres not stated), the “activity change, negative = inhibition” value was -0.876% (inactive).

For `O=c1oc2ccccc2cc1-c1csc(Nc2ccc(O)cc2)n1`, the “activity change, negative = inhibition” value was -5.88% (inactive).

As to `OCCNc1nc2ccccc2[nH]1`, the “activity change, negative = inhibition” value is -0.325% (inactive).

On to `Nc1ncc(-c2cc3ccccc3oc2=O)s1`, for which the Potency is 11.2 µM (active).

Turning to `Cn1cccc1-c1nc2ccccc2n1C`, the activity change, negative = inhibition result is “inactive”.

`Cn1c(-c2ccco2)nc2cc3ccccc3cc21`: the Potency was 12.6 µM (active).

As to `CC(C)(C)OC(=O)NCCCCC1=CC2=CC(=O)C(C)(OC(=O)c3cccs3)C(=O)C2=CO1` (configuration not stated), the “activity change, negative = inhibition” value was -0.695% (inactive).

`COc1ccc(N=Cc2c(O)[nH]c3ccccc23)cc1OC`: the “activity change, negative = inhibition” value is -4.22% (inactive).

As to `CCOC(=O)C1=NO[C@@]2(C=C(Br)C(=O)[C@H]3O[C@H]32)C1`, the “activity change, negative = inhibition” value was 1.87% (inactive).

Consider `Cc1ccc(-c2cn3cc([N+](=O)[O-])ccc3n2)cc1`, for which the “activity change, negative = inhibition” value is -24.6% (inactive).

Regarding `COc1ccccc1C(=O)NNC(=O)c1ccc(NC(=O)c2ccccc2)cc1`, the “activity change, negative = inhibition” value was 2.71% (inactive).

Take `CCn1c(/C=N/NC(=O)c2ccc(OC)cc2)nc2ccccc21`: the “activity change, negative = inhibition” value is -1.47% (inactive).

`CC1(OC(=O)CCc2ccccc2)C(=O)C=C2C=C(c3ccc(C#N)cc3)N(CCc3ccccn3)C=C2C1=O` (configuration not stated): the activity change, negative = inhibition was -6.83% [at 7.66 µM] (inactive).

For `CC/C=C\C/C=C\C/C=C\C/C=C\C/C=C\C/C=C\CCC(=O)NC(C)C(=O)O` (configuration not stated), the “activity change, negative = inhibition” value was 1.38% (inactive).

Take `CCc1cccc(OC2OC(CO)C(O)C(O)C2NC(C)=O)c1` (configuration not stated): the “activity change, negative = inhibition” value was 0.91% (inactive).

As to `Cc1ccc(C(=O)CNc2ccc(F)cc2)cc1`, the “activity change, negative = inhibition” value was 0.448% (inactive).
